High-throughput results from PubChem BioAssay.
Luc counter – Counterscreen for Luciferase (Kinase-Glo TM) Inhibition | Kinase-Glo luciferase, ATP luminescence, 8 min | Luciferin 4-monooxygenase (Photuris pensylvanica), Q27757 | Potency, µM (highest dose often 38.3 µM), inactives show top-dose activity change, negative = inhibition, actives largely listed as inhibitors | actives 0.28% (n = 200,000) | AID 1379, 2008; active = well fitted curve in the direction sought with a large enough effect; inconclusive = small, poorly fitted or top-dose-only effect, or another doubt; inactive = no such curve, though single readings can be large; an effect the other way counts as inactive or inconclusive; also: nearly all actives have a fitted effect of over 60% in size
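Substrate mix (final 50 mM imidazole pH 7.2, 50 mM KCl, 7 mM MgCl2, 10 uM ATP, 0.01% Tween 20, 0.05% BSA) plus pin-tool compound, then Kinase-Glo detection mix; 8 min ambient, luminescence read.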
HPGD block – qHTS Assay for Inhibitors of HPGD (15-Hydroxyprostaglandin Dehydrogenase). 15-hydroxyprostaglandin dehydrogenase [NAD(+)] (Homo sapiens), P15428. purified HPGD, NADH fluorescence kinetic, PGE2 substrate. Potency, µM, for inactives: top-dose activity change, negative = inhibition, most hits filed as inhibitors. actives 4.3% (n = 150,000). AID 894, 2007
Target sequence (P15428 whole entry, looked up): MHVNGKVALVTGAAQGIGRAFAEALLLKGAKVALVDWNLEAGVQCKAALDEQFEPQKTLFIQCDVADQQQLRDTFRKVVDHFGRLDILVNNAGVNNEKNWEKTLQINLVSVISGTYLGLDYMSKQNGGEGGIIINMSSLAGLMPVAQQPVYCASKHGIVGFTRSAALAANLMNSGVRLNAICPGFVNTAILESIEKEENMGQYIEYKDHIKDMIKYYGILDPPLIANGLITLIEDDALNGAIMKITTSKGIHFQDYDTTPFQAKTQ
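NADH formation kinetics: reaction with 30 uM PGE2 and 1 mM NAD+ (final), 20 nM enzyme, Tris-HCl pH 8 with Tween 20, after 15 min compound preincubation at room temperature. Fluorescence change, last versus first of five reads.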
IMPase Li cell – qHTS Assay for Identifying the Cell-Membrane Permeable IMPase Inhibitors: Potentiation with Lithium; CHO-M1 cells, IP1 TR-FRET (IP-One), carbachol + lithium; Potency, µM (doses to about 59.4 µM), for the others: top-dose activity, negative = IMPase inhibition, most hits filed as inhibitors; actives 0.35% (n = 210,000); active = well fitted curve in the direction sought with a large enough effect; inconclusive = small, poorly fitted or top-dose-only effect, or another doubt; inactive = no such curve, though single readings can be large; an effect the other way counts as inactive or inconclusive;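 also: IP1 builds up when IMPase is blocked and the TR-FRET signal falls; plate controls were basal vehicle for no effect and high inhibitor control for full effect; nearly all actives have a fitted effect of over 50% in size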
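Test compounds were applied to CHO-M1 cells previously cultured for 16–30 h at 2000 per well. A small lithium amount accompanied them; after 30 min at 37C, IP1 was quantified by TR-FRET.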
Lamin A splicing – qHTS Assay for Modulators of Lamin A Splicing. HeLa LMNA splicing GFP/RFP minigene ratio, 48 h. Potency, µM (titrated, usually from 46.1 µM), without a hit: top-dose ratio change, negative = inhibition, hits mostly inhibitors. actives 0.01% (n = 200,000); active = well fitted inhibition curve with a large enough effect in the signal ratio, with a control signal flat, not every such curve was filed as active; inconclusive = small, poorly fitted or top-dose-only effect, or effect the other way, or a change in a side signal; the % refers to the signal ratio
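Read-out is the ratio of GFP to DsRed2 object intensity, acquired by 488 nm laser-scanning cytometry on HeLa lamin A-EGFP minigene reporter cells. Compound incubation 48 hrs at 37 °C in Opti-MEM with 2% FBS; DMSO 0.5% final.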
ALDH1A1 inh – qHTS Assay for Inhibitors of Aldehyde Dehydrogenase 1 (ALDH1A1); Aldehyde dehydrogenase 1A1 (Homo sapiens), P00352; Purified ALDH1A1, NADH fluorescence, propionaldehyde substrate; Potency, µM (highest dose often 75.3 µM), for the others: at the highest dose activity, negative = inhibition, usual class: inhibitors; actives 7.3% (n = 220,000);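 also: plate controls were no enzyme wells and a reference inhibitor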
* hit, by the source's call; [ ] = remark or other dose. A selection: hits, their analogues and other compounds. The true share with any hit is near 9%. Unless noted, calls follow the shape of the dose curve; as a rule, active = well fitted inhibition curve with a large enough effect (not every such curve was filed as active); inconclusive = small, poorly fitted or top-dose-only effect, or another doubt; inactive = no such curve, though single readings can be large or run the other way. Unless noted, % is scaled to controls: 0 for no effect and ±100 for the full control effect; potency is read from the fitted curve at half-maximal effect.

Screening CC1CCC(N2CC(=O)N(C3CCCC3)C(c3ccc(Cl)cc3)C2=O)CC1 (stereo not given) returned Lamin A splicing 10.4%[46 µM].
`O=C(NCc1ccc(-n2cccc2)cc1)c1cccc(F)c1` gave Luc counter -4.2%, IMPase Li cell 4.4%, Lamin A splicing 5.7%[9.22 µM] and ALDH1A1 inh 15.8µM*.
Screening CCN(CC)c1ccc(N=Cc2c(C)[nH]c3ccccc23)cc1 returned Luc counter -3.3%, HPGD block inconclusive, IMPase Li cell 12.3%, Lamin A splicing inconclusive and ALDH1A1 inh 0.447µM*.
Screening COc1cccc(C(=O)Nc2ccc(-n3nncc3-c3ccc(Br)cc3)cc2)c1OC returned Lamin A splicing -0.9%[46 µM].
O=C(NCc1ccccc1)c1c2c(nc3ccccc13)C(=O)N(C1CCCCC1)C2 was read as Lamin A splicing -4.8%[46 µM].
For O=C(NCc1ccccc1)c1nnc(Cc2cccc(F)c2)o1 the results were Lamin A splicing -2.8%[46 µM].
For N#CCCn1c(=O)c(-c2cccs2)nc2cnc(N3CCOCC3)nc21 the results were IMPase Li cell -3.6%, Lamin A splicing 12.0% and ALDH1A1 inh inconclusive.
Cc1nnc(S(=O)(=O)c2ccc(N=Nc3c(N)nc(N)nc3N)cc2)s1 was read as Luc counter -0.2%[7.66 µM], HPGD block -2.4%, IMPase Li cell -3.2% and ALDH1A1 inh -1.2%[13.5 µM].
For O=C(Cn1nc2ccccc2n1)N/N=C/c1cc([N+](=O)[O-])ccc1O the results were Luc counter -0.1%, IMPase Li cell 3.0% and ALDH1A1 inh inconclusive.
`COC(=O)C(CC(C)C)NC(=O)CSc1nc(-c2ccccc2)c(C#N)c(=O)[nH]1` (stereo not given) gave Luc counter 6.4%, HPGD block -25.8%, IMPase Li cell 8.91µM*, Lamin A splicing 9.0% and ALDH1A1 inh inconclusive.
Oc1ccc2ccccc2c1C=Nc1ccc(N2CCOCC2)cc1 was read as Luc counter -7.3%, HPGD block 20µM*, IMPase Li cell 58.1%[38.3 µM], Lamin A splicing -7.3% and ALDH1A1 inh 4.47µM*.
Screening COc1cccc(CNC(=O)c2ccc3nc(-c4ccccc4)c(-c4ccccc4)nc3c2)c1OC returned Lamin A splicing -11.8%[46 µM].
`Cc1cc(SCCC(=O)O)nc2c(C)cccc12` gave Luc counter 7.0%, HPGD block inconclusive, IMPase Li cell 10µM*, Lamin A splicing -6.0% and ALDH1A1 inh -9.9%.
Screening Cc1onc(-c2ccccc2)c1CNS(=O)(=O)c1cccc(Br)c1 returned ALDH1A1 inh 2.82µM*.
For Cc1ccc(NC(=O)COc2cccc3ccc(C)nc23)c(Br)c1 the results were Luc counter -1.8%, HPGD block 11.2µM*, IMPase Li cell 6.4%, Lamin A splicing -8.2% and ALDH1A1 inh inconclusive.
Screening S=C1Nc2ccccc2Sc2ccc(Cl)cc21 returned Luc counter -2.8%, HPGD block -19.3%, IMPase Li cell -4.1%, Lamin A splicing -11.6% and ALDH1A1 inh -7.9%.
`O=C(O)c1cnn(-c2ccccc2)c1C(F)(F)F` gave Luc counter -0.4%, IMPase Li cell 0.8% and ALDH1A1 inh -0.3%.
For CCOC(=O)Cc1csc(SCC(=O)Nc2cc(C)ccc2OC)n1 the results were Luc counter 0.5%, IMPase Li cell 5.7%, Lamin A splicing -0.5%[46 µM] and ALDH1A1 inh 1.4%.
Screening COc1cccc2cc(-c3ccnc(=S)[nH]3)oc12 returned Luc counter -0.3%, IMPase Li cell 17.7% and ALDH1A1 inh inconclusive.
For S=c1[nH]nc(-c2cccnc2)n1/N=C/c1ccco1 the results were Luc counter 4.6%, IMPase Li cell 2.7% and ALDH1A1 inh inconclusive.
`COc1ccc(CNCc2ccco2)cc1OCc1ccccc1` gave Luc counter 16.3%, HPGD block -11.4%, IMPase Li cell 31.4%, Lamin A splicing -2.2% and ALDH1A1 inh 11.2µM*.
Cc1cc(N)c2ccccc2[n+]1CCCCCCCCCCCCCC[n+]1c(C)cc(N)c2ccccc21 was read as Luc counter -5.7%, HPGD block 17.2%, IMPase Li cell 35.5%, Lamin A splicing inconclusive and ALDH1A1 inh inconclusive.
CC1(C)CC(=O)c2sc(NC(=O)c3ccccc3)nc2C1 was read as Luc counter -15.2%, IMPase Li cell -10.7% and ALDH1A1 inh 2.82µM*.
Screening COc1ccc(CCNC(=O)c2ccc(CNS(=O)(=O)c3cccc(Cl)c3)cc2)cc1OC returned Luc counter -1.1%, HPGD block -11.6%, IMPase Li cell 14.4%, Lamin A splicing inconclusive and ALDH1A1 inh 3.55µM*.
`Cc1cc(S(=O)(=O)NC(C)C)ccc1OCC(=O)NCc1ccccc1` gave Luc counter 1.3%, IMPase Li cell -4.2%, Lamin A splicing inconclusive and ALDH1A1 inh -5.1%.
`COc1ccc(CCNC(=O)C2CCN(C(=O)c3cccs3)CC2)cc1` gave Luc counter 10.7%, IMPase Li cell 1.5%, Lamin A splicing inconclusive and ALDH1A1 inh 0.398µM*.
For N#C/C(=N/Nc1ccc(S(=O)(=O)N2CCOCC2)cc1)C(N)=O the results were Luc counter -3.4%, IMPase Li cell 10.7%, Lamin A splicing 8.1%[9.22 µM] and ALDH1A1 inh -4.8%.
For Cc1ccc(S(=O)(=O)/N=C(\CN2CCCCC2)N2CCOCC2)cc1 the results were Luc counter -0.1%, HPGD block -4.2%, IMPase Li cell 3.5%[38.3 µM], Lamin A splicing 16.0% and ALDH1A1 inh 11.2µM*.
COc1ccc2c(CC(=O)Nc3ccccc3N3CCOCC3)coc2c1 was read as Lamin A splicing -12.5%[46 µM] and ALDH1A1 inh inconclusive.
